Laboratory results: PubChem BioAssay (Tox21)
Inconclusive results are not listed. Calls of active or inactive are those of the source. Unless noted, calls follow the shape of the dose curve; as a rule, active = well fitted curve in the direction sought with a large enough effect in the repeat runs; inconclusive = weak or mixed curves; inactive = no such curve, though single readings can be large; an effect the other way counts as inactive or inconclusive.

What was measured:
[1] = qHTS assay to identify small molecule agonists of the RXR signaling pathway - cell viability counter screen (AID 1159529); also: nearly all actives have a fitted effect of over 50% in size; also: potency is read from the fitted curve at half-maximal effect;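 as to activity change, negative = cytotoxicity: HEK 293T cells carrying an RXR-alpha UAS beta-lactamase reporter; series mostly up to about 77 µM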
How it was run: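 RXR-alpha-UAS-bla HEK 293T cells in medium with 2% charcoal-stripped FBS were preincubated 5 hr, then exposed to compounds for 16 hr at 37 C. Viability was read as CellTiter-Glo luminescence after 30 min at room temperature.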

[2] = qHTS assay to identify small molecule antagonists of the retinoid acid receptor (RAR) signaling pathway - cell viability counter screen (AID 1159551); also: nearly all actives have a fitted effect of over 35% in size
How it was run: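 C3RL4 RARE-luciferase line; cpds + retinol 1 uM final, 6 h, 37 C/5% CO2; CellTiter-Glo ATP luminescence, 30 min RT.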

[3] = qHTS assay to identify small molecule antagonists of the retinoic acid receptor (RAR) signaling pathway (AID 1159552; also: nearly all actives have a fitted effect of over 50% in size; also: potency is read from the fitted curve at half-maximal effect)
How it was run: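 RARE-luc C3RL4 cells; cpds + 1 uM (final) retinol, 6 hr, 37 C/5% CO2; luciferase reagent, 30 min RT, luminescence readout. Inhibitors of retinol-driven signal scored.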

[4] = qHTS assay to identify small molecule agonists of the retinoic acid receptor (RAR) signaling pathway (AID 1159553); also: potency is read from the fitted curve at half-maximal effect
How it was run: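 RARE-luc C3RL4 cells; overnight attachment 37 C/5% CO2; compound (DMSO) 6 hr; luciferase reagent, 30 min RT; luminescence read-out.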

[5] = qHTS assay to identify small molecule antagonists of the estrogen related receptor (ERR) signaling pathway from Tox21 library - cell viability counter screen (AID 1224834); also: nearly all actives have a fitted effect of over 30% in size; also: potency is read from the fitted curve at half-maximal effect
How it was run: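 Multiplexed viability counter screen in ERR cells: 17.5 h compound exposure at 37 C, CellTiter-Fluor added, 30 min at 37 C/5% CO2, fluorescence read.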

[6] = target: Luciferin 4-monooxygenase (Photinus pyralis) (UniProt P08659); assay: qHTS assay to identify small molecule inhibitors of firefly luciferase (AID 1224835); also: nearly all actives have a fitted effect of over 25% in size; also: potency is read from the fitted curve at half-maximal effect; as to activity change, negative = inhibition: series mostly up to about 120 µM
How it was run: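 Inhibition of purified Photinus luciferase is measured by luminescence. Substrate levels (D-luciferin, ATP) sit at their KM values. Each compound is tested in a concentration series.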

[7] = qHTS assay to identify small molecule agonists of the constitutive androstane receptor (CAR) signaling pathway - cell viability counter screen (AID 1224836); also: series mostly up to about 92 µM; nearly all actives have a fitted effect of over 45% in size
How it was run: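 HepG2 cells stably carrying hCAR and a CYP2B6-2.2kb reporter were plated 4 h, then given compounds at 15 concentrations plus PK11195 (final 0.75 uM). After 23 h at 37 C, viability was read by CellTiter-Fluor fluorescence.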

[8] = target: Nuclear receptor subfamily 1 group I member 3 (Homo sapiens) (UniProt Q14994); assay: qHTS assay to identify small molecule agonists of the constitutive androstane receptor (CAR) signaling pathway (AID 1224839); also: nearly all actives have a fitted effect of over 15% in size; also: potency is read from the fitted curve at half-maximal effect;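 as to activation: HepG2 cells stably carrying human CAR and a CYP2B6 luciferase reporter; series mostly up to about 92 µM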
How it was run: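 HepG2 cells stably expressing hCAR and a CYP2B6-2.2kb luciferase reporter were treated with compounds at 15 concentrations plus 0.75 uM PK11195 (final) for 24 h at 37 C; luminescence was read after ONE-Glo addition.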

[9] = qHTS assay to identify small molecule antagonists of the estrogen related receptor signaling pathway with the pleiotropic PPARgamma coactivator (PGC) from Tox21 10K library - cell viability counter screen (AID 1224840; active = well fitted cell-killing curve with a large enough effect in the repeat runs, not every such curve was filed as active; also: nearly all actives have a fitted effect of over 40% in size; also: potency is read from the fitted curve at half-maximal effect)
How it was run: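 Fluorescence read-out of CellTiter-Fluor viability reagent, added after cells had been exposed to compound in DMSO for 17.5 h at 37 C; 30 min development at 37 C/5% CO2. Cells: PGC/ERR line, 2,000/well.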

[10] = qHTS assay to identify small molecule antagonists of the estrogen related receptor signaling pathway with the pleiotropic PPARgamma coactivator (PGC) from Tox21 10K library (AID 1224841; call rule not given here; also: actives are mostly falling curves and most rising ones were filed inactive; nearly all actives have a fitted effect of over 50% in size; also: potency is read from the fitted curve at half-maximal effect; as to activity, negative = inhibition: series mostly up to about 92 µM)
How it was run: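 Luminescence read-out (One-Glo luciferase reagent, 30 min at room temperature) from PGC/ERR cells exposed to DMSO-dissolved test compounds for 18 h at 37 C; cells, 2,000 per well, had been preincubated 6 h before compound transfer.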

[11] = qHTS assay to identify small molecule agonists of the estrogen related receptor signaling pathway with the pleiotropic PPARgamma coactivator (PGC) from Tox21 10K library (AID 1224842); also: nearly all actives have a fitted effect of over 15% in size; also: potency is read from the fitted curve at half-maximal effect
How it was run: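 Luminescence from One-Glo (30 min, room temperature) measured after PGC/ERR cells had 18 h at 37 C with pinned compound (23 nL in DMSO). Cells had been seeded at 2,000 per well and pre-incubated 6 h.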

[12] = qHTS assay to identify small molecule antagonists of the constitutive androstane receptor (CAR) signaling pathway - cell viability counter screen (AID 1224837); also: series mostly up to about 92 µM; nearly all actives have a fitted effect of over 45% in size
How it was run: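 Read-out: CellTiter-Fluor fluorescence after 23 hr at 37 C/5% CO2. Cells: HepG2 double-stable for hCAR and CYP2B6-2.2kb. Compounds tested at 15 concentrations in the presence of CITCO, final concentration 50 nM.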

[13] = target: Nuclear receptor subfamily 1 group I member 3 (Homo sapiens) (UniProt Q14994); assay: qHTS assay to identify small molecule antagonists of the constitutive androstane receptor (CAR) signaling pathway (AID 1224838); also: nearly all actives have a fitted effect of over 40% in size; also: potency is read from the fitted curve at half-maximal effect
How it was run: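 Read-out: ONE-Glo luciferase luminescence after 30 min at room temperature. HepG2-CYP2B6-hCAR double-stable cells, compounds in 15-point titration plus 50 nM CITCO final, 24 h at 37 C/5% CO2.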
% is scaled to controls: 0 for no effect and ±100 for the full control effect.

Chain of Luciferin 4-monooxygenase (Photinus pyralis) (P08659 whole entry, looked up): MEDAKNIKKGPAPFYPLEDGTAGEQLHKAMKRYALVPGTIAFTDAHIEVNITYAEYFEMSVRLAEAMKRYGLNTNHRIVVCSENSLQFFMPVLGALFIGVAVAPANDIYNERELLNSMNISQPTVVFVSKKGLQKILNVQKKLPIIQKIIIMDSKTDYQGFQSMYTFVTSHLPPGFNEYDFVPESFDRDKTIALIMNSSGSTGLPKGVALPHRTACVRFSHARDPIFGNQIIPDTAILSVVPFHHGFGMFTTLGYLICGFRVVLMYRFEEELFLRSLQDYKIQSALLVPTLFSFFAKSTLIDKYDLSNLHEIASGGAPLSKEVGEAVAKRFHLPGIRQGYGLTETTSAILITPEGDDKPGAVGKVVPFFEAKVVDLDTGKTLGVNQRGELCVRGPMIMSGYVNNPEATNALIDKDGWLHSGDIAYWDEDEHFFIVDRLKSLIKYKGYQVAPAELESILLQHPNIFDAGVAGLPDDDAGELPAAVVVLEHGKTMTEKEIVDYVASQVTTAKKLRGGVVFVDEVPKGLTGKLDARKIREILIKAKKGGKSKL
Chain of Nuclear receptor subfamily 1 group I member 3 (Homo sapiens) (Q14994 whole entry, looked up): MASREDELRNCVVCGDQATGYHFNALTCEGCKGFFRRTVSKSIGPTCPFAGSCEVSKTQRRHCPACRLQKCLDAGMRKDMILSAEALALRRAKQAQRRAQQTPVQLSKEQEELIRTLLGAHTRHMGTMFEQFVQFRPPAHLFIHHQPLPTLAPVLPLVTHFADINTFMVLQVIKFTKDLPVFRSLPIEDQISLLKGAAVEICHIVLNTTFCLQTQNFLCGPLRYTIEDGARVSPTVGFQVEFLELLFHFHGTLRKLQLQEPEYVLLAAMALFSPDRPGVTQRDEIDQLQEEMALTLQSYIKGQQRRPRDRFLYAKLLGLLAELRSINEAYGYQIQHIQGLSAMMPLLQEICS

Nc1ccc(Oc2ccc(N)c(N)c2)cc1
active: Potency [4] 1.72 µM | Potency [5] 27.3 µM | Potency [6] 7.96 µM | Potency [8] 2.43 µM | Potency [9] 48.6 µM | Potency [11] 9.69 µM
inactive: Potency [1] | outcome [2] | Potency [3] | Potency [7] | Potency [10]

C=CC1CO1 (configuration not stated)
inactive: Potency [1] | outcome [2] | Potency [3] | Potency [4] | Potency [5] | Potency [6] | Potency [7] | Potency [12] | Potency [9]

COc1ccc(Nc2ccc(OC)cc2)cc1
inactive: Potency [1] | outcome [2] | Potency [3] | Potency [7] | Potency [12] | Potency [13] | Potency [9]
active: Potency [4] 4.94 µM | Potency [6] 20.4 µM | Potency [8] 17.5 µM | Potency [11] 27.8 µM

O=C(CC(=O)C(F)(F)F)c1ccccc1
active: Potency [4] 22 µM | Potency [8] 55.3 µM | Potency [11] 6.2 µM
inactive: Potency [1] | outcome [2] | Potency [3] | Potency [7] | Potency [12] | Potency [13] | Potency [10]

CCCCC(=O)O[C@]1(C(=O)CO)[C@H](C)C[C@H]2[C@@H]3CCC4=CC(=O)C=C[C@]4(C)[C@@]3(F)[C@@H](O)C[C@@]21C
inactive: Potency [1] | outcome [2] | Potency [3] | Potency [4] | Potency [5] | Potency [6] | Potency [7] | Potency [12] | Potency [9] | Potency [10] | Potency [11]

CC(C)(C)c1cccc(O)c1
inactive: Potency [1] | outcome [2] | Potency [3] | Potency [4] | Potency [5] | Potency [7] | Potency [12] | Potency [9] | Potency [10] | Potency [11]

CC1(O)CSC(C)(O)CS1 (configuration not stated)
inactive: Potency [1] | outcome [2] | Potency [3] | Potency [4] | Potency [5] | Potency [6] | Potency [7] | Potency [12] | Potency [8] | Potency [9]

O=Cc1ccc(O)c(O)c1O
inactive: Potency [1] | outcome [2] | Potency [3] | Potency [6] | Potency [7] | Potency [12] | Potency [13] | Potency [8] | Potency [9]

O=C(O)C(=O)Cc1c[nH]c2ccccc12
inactive: Potency [1] | outcome [2] | Potency [3] | Potency [5] | Potency [7] | Potency [12] | Potency [13] | Potency [9]
active: Potency [4] 34.4 µM | Potency [8] 30.6 µM

COc1ccc(S(=O)(=O)Nc2nnc(CC(C)C)s2)cc1
inactive: Potency [1] | outcome [2] | Potency [3] | Potency [4] | Potency [5] | Potency [7] | Potency [12] | Potency [9]

CCCCCCCCc1ccc(S(=O)(=O)O)cc1
active: Potency [1] 24.3 µM
inactive: outcome [2] | Potency [3] | Potency [4] | Potency [5] | Potency [7] | Potency [12] | Potency [13] | Potency [8] | Potency [9]

CC(C)OC(C)C
inactive: Potency [1] | outcome [2] | Potency [3] | Potency [4] | Potency [5] | Potency [6] | Potency [7] | Potency [12] | Potency [8] | Potency [9] | Potency [10] | Potency [11]

CC(C)c1ccccc1
inactive: Potency [1] | outcome [2] | Potency [3] | Potency [5] | Potency [6] | Potency [7] | Potency [12] | Potency [13] | Potency [8] | Potency [9]

O=C(O)c1ccccc1Nc1cc(Cl)ccc1C(=O)O
inactive: activity change, negative = cytotoxicity [1] -23.8% [at 15.8 µM] | activity change, negative = cytotoxicity [2] -3.95% [at 19 µM] | activity, negative = inhibition [3] -145% [at 19 µM] | viability change, negative = cytotoxic [5] -1.64% [at 19 µM] | activity change, negative = inhibition [6] -7.25% [at 23.6 µM] | viability change, negative = cytotoxic [7] -10% [at 19 µM] | activity change, negative = cytotoxicity [12] -10.7% [at 19 µM] | activity, negative = inhibition [13] -20% [at 19 µM] | activation [8] -3.13% [at 19 µM] | viability change, negative = cytotoxic [9] -4.89% [at 19 µM] | activity, negative = inhibition [10] 1.12% [at 19 µM] | activation [11] 0.171% [at 19 µM]

CC(C)(C)c1ccc(OC(=O)c2ccccc2O)cc1
active: Potency [1] 49 µM | Potency [4] 1.09 µM | Potency [6] 1.78 µM | Potency [11] 10.9 µM
inactive: outcome [2] | Potency [3] | Potency [5] | Potency [7] | Potency [12] | Potency [13] | Potency [9] | Potency [10]

CC(C)(CO)[C@@H](O)C(=O)NCCC(=O)O
inactive: Potency [1] | outcome [2] | Potency [3] | Potency [4] | Potency [5] | Potency [7] | Potency [12] | Potency [13] | Potency [8] | Potency [9] | Potency [10] | Potency [11]

CCCNC(C)(C)COC(=O)c1ccccc1
inactive: Potency [1] | outcome [2] | Potency [3] | Potency [4] | Potency [5] | Potency [7] | Potency [12] | Potency [13] | Potency [9] | Potency [10] | Potency [11]

COC(=O)c1ccc2cc(C(=O)OC)ccc2c1
active: Potency [11] 4.44 µM
inactive: activity change, negative = cytotoxicity [1] -6.68% [at 15.8 µM] | activity change, negative = cytotoxicity [2] 0.0867% [at 19 µM] | activity, negative = inhibition [3] -32% [at 19 µM] | viability change, negative = cytotoxic [5] -1.01% [at 19 µM] | activity change, negative = inhibition [6] -7.06% [at 23.6 µM] | viability change, negative = cytotoxic [7] 6.04% [at 19 µM] | activity change, negative = cytotoxicity [12] -9.38% [at 19 µM] | viability change, negative = cytotoxic [9] 1.78% [at 19 µM] | activity, negative = inhibition [10] 221% [at 19 µM]

CCOC(=O)CS
inactive: Potency [1] | outcome [2] | Potency [4] | Potency [5] | Potency [7] | Potency [12] | Potency [8] | Potency [9] | Potency [11]
active: Potency [3] 28.1 µM | Potency [13] 56 µM | Potency [10] 14.1 µM

CCCCCCCCCCCCOCCOS(=O)(=O)O
inactive: outcome [2] | Potency [3] | Potency [4] | Potency [7] | Potency [12] | Potency [13] | Potency [8] | Potency [9] | Potency [10] | Potency [11]
active: Potency [1] 19.5 µM

Cc1ccc([N+](=O)[O-])cc1Cl
inactive: Potency [1] | outcome [2] | Potency [3] | Potency [4] | Potency [5] | Potency [6] | Potency [7] | Potency [12] | Potency [13] | Potency [8] | Potency [9] | Potency [10] | Potency [11]

CN(C)Cc1ccccc1
inactive: Potency [1] | outcome [2] | Potency [3] | Potency [4] | Potency [5] | Potency [7] | Potency [12] | Potency [9]
